Consider 24 compounds from ChEMBL document CHEMBL4296182, “CO-ADD screening of NIH NCI Diversity Set V”.

For part of these data: Entries with a potency or affinity are not part of this list.

In one assay the test system is Staphylococcus aureus. Description: Antibacterial activity against Staphylococcus aureus MRSA ATCC 43300 (CO-ADD:GP_020); MIC in CAMBH media using NBS plates, by Resazurin F(560/590). Format: functional. The settings on record: Concentration 20 uM, ASSAY_TEST Inhibition of Bacterial Growth, detection method Resazurin, Fluorescence (ex560/em590), MEDIA CAMHB, plate type 384well, CORNING #3640, time 18 hr. (Resazurin is reduced to fluorescent resorufin, in cell work by metabolically active cells.)

For another assay, the system named is Acinetobacter baumannii. Description: Antibacterial activity against Acinetobacter baumannii ATCC 19606 (CO-ADD:GN_034); MIC in CAMBH media using NBS plates, by Resazurin F(560/590). Format: functional. The settings on record: Concentration 20 uM, ASSAY_TEST Inhibition of Bacterial Growth, detection method Resazurin, Fluorescence (ex560/em590), MEDIA CAMHB, plate type 384well, CORNING #3640, time 18 hr.

The subject of the next assay is Escherichia coli. The assay is described as follows: Antibacterial activity against Escherichia coli ATCC 25922 (CO-ADD:GN_001); MIC in CAMBH media using NBS plates, by Resazurin F(560/590). It counts as functional. Conditions: Concentration 20 uM, ASSAY_TEST Inhibition of Bacterial Growth, detection method Resazurin, Fluorescence (ex560/em590), MEDIA CAMHB, plate type 384well, CORNING #3640, time 18 hr.

Another assay has as its system Klebsiella pneumoniae. The settings on record: Concentration 20 uM; ASSAY_TEST Inhibition of Bacterial Growth; detection method Absorption (OD600); MEDIA CAMHB; plate type 384well; NBS; CORNING #3640; time 18 hr.
The test system of a further assay is Candida albicans. Conditions: 20 µM.
Another assay has as its system Cryptococcus neoformans. Conditions: Concentration 20 uM; ASSAY_TEST Inhibition of Fungal Growth; detection method Resazurin; Absorption (OD600-OD570); plate type 384well; NBS; CORNING #3640.

For orientation: Inhibition means the relative decrease from the control value, in per cent. With `COc1ccc(-c2cc(-c3ccccc3)c(-c3ccccc3)nn2)cc1`, the Inhibition in the assay on Staphylococcus aureus is -3.16%; in the assay on Acinetobacter baumannii, 8.32%; in the assay on Escherichia coli it was 6.8%; with Klebsiella pneumoniae, -1.34%; in the assay with Candida albicans, 2.55%; in the assay on Cryptococcus neoformans it was -12.46%.
Turning to `O/N=C(/c1ccccc1)c1ccc2c3c(cccc13)CC2`, the Inhibition is -1.68% in the assay with Staphylococcus aureus; -12.52% with Acinetobacter baumannii; 6.08% in the assay with Escherichia coli; 9.85% in the assay with Klebsiella pneumoniae; 11.2% with Candida albicans; -8.52% in the assay on Cryptococcus neoformans.
For the compound `CC12CCC(C1)C(C)(C)C2OC(=O)c1ccccc1C(=O)O` (centres undefined), the Inhibition is 7.81% in the assay on Staphylococcus aureus; -7.81% with Acinetobacter baumannii; -3.09% with Escherichia coli; 22.55% in the assay with Klebsiella pneumoniae; 4.22% with Candida albicans; -18.67% with Cryptococcus neoformans.
With `CCOC(=O)CCC1(C(=O)OC)C(=O)CCCCC/C=C/1C(=O)OC` (centres undefined), the Inhibition was 9.69% in the assay with Staphylococcus aureus; 9.62% in the assay with Acinetobacter baumannii; -17.88% in the assay on Escherichia coli; 8.19% in the assay on Klebsiella pneumoniae; 7.46% with Candida albicans; 18.91% in the assay with Cryptococcus neoformans.
With `COc1c(/C=N/NC(N)=O)c(OC)c(OC)c2c1CCO2`, the Inhibition with Staphylococcus aureus was 5.41%; with Acinetobacter baumannii it was 0.63%; in the assay on Escherichia coli it was -9.64%; in the assay with Klebsiella pneumoniae, 15.41%; in the assay on Candida albicans it was 4.39%; with Cryptococcus neoformans, 14.65%.
Turning to `OC1COC(OCc2ccccc2)C(O)C1O` (centres undefined), the Inhibition in the assay on Staphylococcus aureus was 21%; in the assay with Acinetobacter baumannii, -10.71%; with Escherichia coli, 8.16%; in the assay with Klebsiella pneumoniae, 4.56%; in the assay with Candida albicans it was 0.34%; in the assay with Cryptococcus neoformans it was -6.82%.
Take `CC(C)N(C(=O)c1cccc([N+](=O)[O-])c1)C(C)C`: the Inhibition in the assay on Staphylococcus aureus was 9.59%; in the assay with Acinetobacter baumannii it was -13.76%; in the assay on Escherichia coli, 4.26%; in the assay on Klebsiella pneumoniae, 0.52%; in the assay on Candida albicans it was 0.26%; in the assay with Cryptococcus neoformans, -4.03%.
Consider `O=C(O)c1ccccc1-c1ccccc1C(=O)Nc1ccc2c(c1)nc(O)c1ccccc12`, for which the Inhibition is 7.3% with Staphylococcus aureus; -9.28% with Acinetobacter baumannii; 10.96% with Escherichia coli; 7.34% in the assay with Klebsiella pneumoniae; 7.22% in the assay on Candida albicans; -6.01% with Cryptococcus neoformans.
Turning to `CCNC(=O)Oc1cccnc1O`, the Inhibition was 2.22% with Staphylococcus aureus; -10.2% in the assay on Acinetobacter baumannii; 11.39% in the assay with Escherichia coli; 5.97% in the assay with Klebsiella pneumoniae; 1.04% in the assay on Candida albicans; -16.02% in the assay on Cryptococcus neoformans.
Regarding `COc1ccc(CN2CCOC2=O)cc1OC`, the Inhibition was 2.93% in the assay with Staphylococcus aureus; -8.7% with Acinetobacter baumannii; 2.98% with Escherichia coli; 20.13% in the assay with Klebsiella pneumoniae; -0.97% with Candida albicans; -5.16% with Cryptococcus neoformans.
On to `Cn1ncc2c(Nc3ccccc3Cl)nc(Nc3ccccc3Cl)nc21`, for which the Inhibition in the assay with Staphylococcus aureus was 12.86%; with Acinetobacter baumannii it was -3.35%; in the assay on Escherichia coli, -7.44%; in the assay with Klebsiella pneumoniae, 23.76%; in the assay on Candida albicans it was 8.17%; with Cryptococcus neoformans, -4.25%.
On to `COC(=O)Cc1[nH]c(O)nc1C(=O)OC`, for which the Inhibition with Staphylococcus aureus was 5.51%; in the assay on Acinetobacter baumannii it was -8.26%; in the assay with Escherichia coli, 3.06%; in the assay on Klebsiella pneumoniae, 20.66%; with Candida albicans, -0.45%; in the assay on Cryptococcus neoformans, -7.96%.
For `COC1OCC(O)C(NC(=O)N(C)N=O)C1O` (centres undefined), the Inhibition with Staphylococcus aureus is -1.39%; in the assay with Acinetobacter baumannii it was 15.65%; in the assay with Escherichia coli it was -7.74%; in the assay with Klebsiella pneumoniae, 18.14%; with Candida albicans it was 5.35%; in the assay on Cryptococcus neoformans, -2.94%.
Consider `CCC(C)N=C(S)Nc1ccccc1` (centres undefined), for which the Inhibition with Staphylococcus aureus is -4.21%; with Acinetobacter baumannii, 6.89%; with Escherichia coli, 4.84%; in the assay on Klebsiella pneumoniae, 5.07%; in the assay on Candida albicans, 5.4%; in the assay with Cryptococcus neoformans, -3.02%.
For the compound `C1CCCC(NC2=NCCO2)CCC1`, the Inhibition is -8.35% in the assay on Staphylococcus aureus; -11.54% in the assay with Acinetobacter baumannii; -9.72% in the assay with Escherichia coli; 4.38% in the assay on Klebsiella pneumoniae; -2.21% in the assay with Candida albicans; -3.14% in the assay with Cryptococcus neoformans.
For `O=S1(=O)CCC(N(/N=C/c2ccco2)c2ccccc2)C1` (centres undefined), the Inhibition with Staphylococcus aureus was 6.29%; in the assay on Acinetobacter baumannii, -4.36%; in the assay on Escherichia coli, -3.36%; with Klebsiella pneumoniae, 6.93%; with Candida albicans, -2.37%; in the assay on Cryptococcus neoformans, -1.06%.
Regarding `Cc1ccc(/N=N\c2c(O)ccc3[nH]nnc23)cc1`, the Inhibition was -9.42% in the assay with Staphylococcus aureus; -9.08% in the assay with Acinetobacter baumannii; 4.02% in the assay with Escherichia coli; 11.98% with Klebsiella pneumoniae; 13.2% in the assay with Candida albicans; -12.82% with Cryptococcus neoformans.
In the case of `Oc1ccccc1Nc1ccccn1`, the Inhibition is 8.12% with Staphylococcus aureus; -5.24% in the assay with Acinetobacter baumannii; 13.47% in the assay on Escherichia coli; 16.23% with Klebsiella pneumoniae; 1.04% in the assay with Candida albicans; -3.55% with Cryptococcus neoformans.
Take `Nc1nc(SCc2ccccn2)c2ncn(C3OC(CO)C(O)C3O)c2n1` (centres undefined): the Inhibition is 6.83% with Staphylococcus aureus; 2.95% in the assay with Acinetobacter baumannii; 4.84% in the assay on Escherichia coli; 10.89% in the assay on Klebsiella pneumoniae; -1.39% in the assay on Candida albicans; -4.63% in the assay on Cryptococcus neoformans.
Take `N#CCc1cnc2ccccc2n1`: the Inhibition was 13.21% in the assay with Staphylococcus aureus; -15.61% in the assay with Acinetobacter baumannii; 3.75% with Escherichia coli; 2.07% in the assay with Klebsiella pneumoniae; -2.07% with Candida albicans; -9.92% in the assay with Cryptococcus neoformans.
On to `Cc1ccc([N+](=O)[O-])cc1NC(=O)Nc1ccc(S(N)(=O)=O)cc1`, for which the Inhibition in the assay with Staphylococcus aureus was 2.59%; with Acinetobacter baumannii, 7.91%; in the assay on Escherichia coli, 0%; in the assay with Klebsiella pneumoniae, 0.38%; in the assay with Candida albicans it was -0.57%; with Cryptococcus neoformans it was -7.76%.
In the case of `Nc1nnc(S)n1-c1ccc(Cl)cc1`, the Inhibition in the assay with Staphylococcus aureus is 10.79%; with Acinetobacter baumannii, -9.57%; with Escherichia coli it was 13.33%; in the assay on Klebsiella pneumoniae it was -2.18%; in the assay on Candida albicans it was 11.3%; in the assay on Cryptococcus neoformans, -11.28%.
As for `CCc1nc(N)nc(N)c1-c1ccc(N(C)Cc2ccccc2)c([N+](=O)[O-])c1`, the Inhibition with Staphylococcus aureus was -14.23%; in the assay with Acinetobacter baumannii it was -5.52%; with Escherichia coli, 6.75%; in the assay with Klebsiella pneumoniae, 5.93%; with Candida albicans it was 0.08%; with Cryptococcus neoformans it was -8.19%.
Turning to `COc1ccc(NC(=O)CC(C)=O)c(OC)c1`, the Inhibition in the assay with Staphylococcus aureus was 5.13%; in the assay on Acinetobacter baumannii, -8.6%; in the assay with Escherichia coli it was 1.4%; with Klebsiella pneumoniae it was 22.3%; in the assay on Candida albicans, 0.23%; with Cryptococcus neoformans it was -3.01%.
